Compound activity deposited in PubChem BioAssay by several laboratories.
Compounds with a hit are over-represented: about 4.1% of the library has one in this group of screens.
GDH-TPI counter: inhibits GDH-TPI coupling enzymes, artifact for Mtb FBA screen; GDH-TPI coupled enzyme counterscreen, NADH absorbance; inhibition, % at 4.8 µM; 360,000 compounds, 1.2% hits; AID 588335; in the data active = inhibition above about 30%;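 note: 0% = DMSO wells and 100% = wells lacking the enzyme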
BH1578 lux ind: quorum light induction in luxS cqsA deficient V. cholerae; V. cholerae BH1578 lux reporter, luminescence, 6 h; activation, % at 18.7 µM; 350,000 compounds, 0.16% hits; in the data active = activation mostly above about 9.7%, no sharp cut-off
Mtb UGM inh: inhibitors of M. tuberculosis UDP-galactopyranose mutase; P9WIQ1; purified UGM, fluorescence polarization probe displacement; inhibition, % at 10 µM; 320,000 compounds, 0.06% hits; AID 504406; in the data active = inhibition above about 10%, passing the limit was not always enough
Target sequence (P9WIQ1 whole entry, looked up): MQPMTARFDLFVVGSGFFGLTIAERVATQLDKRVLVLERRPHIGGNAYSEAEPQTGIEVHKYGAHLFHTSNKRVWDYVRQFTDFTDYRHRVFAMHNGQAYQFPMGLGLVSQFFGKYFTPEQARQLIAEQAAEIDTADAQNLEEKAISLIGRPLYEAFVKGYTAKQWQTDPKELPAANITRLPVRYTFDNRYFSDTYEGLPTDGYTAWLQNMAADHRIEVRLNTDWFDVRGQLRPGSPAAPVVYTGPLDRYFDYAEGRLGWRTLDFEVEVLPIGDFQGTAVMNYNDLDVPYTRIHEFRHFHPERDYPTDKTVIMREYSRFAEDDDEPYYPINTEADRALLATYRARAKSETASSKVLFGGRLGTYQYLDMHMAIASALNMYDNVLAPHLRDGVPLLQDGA
Rv3671c inh: Rv3671c (M. tuberculosis) protease inhibition. P9WHR9. inhibition, % at 5.96 µM. 320,000 compounds, 0.048% hits. AID 2606; in the data active = inhibition above about 38%;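 note: extracellular domain of Rv3671c used as enzyme; 0% = enzyme with DMSO and 100% = no enzyme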
Mtb FBA inh: Mtb fructose-bisphosphate aldolase inhibition; purified M. tuberculosis FBA, fluorescence read-out; AID 588726; P9WQA3; inhibition, % at 1 µM; 360,000 compounds, 2.3% hits; in the data active = inhibition above about 27%;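 note: 0% = vehicle and 100% = reference inhibitor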
RecA intein inh: Mtb RecA intein splicing inhibition; cell-free RecA intein splicing, fluorescence; inhibition, % (no concentration beside the values); 290,000 compounds, 0.75% hits; in the data active = inhibition above about 30%;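 note: 0% = vehicle wells and 100% = reference inhibitor control wells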
Starred values were filed as active, the others as inactive; i = inactive; . = no result given; + = active, no number.

SMILES	GDH-TPI counter	BH1578 lux ind	Mtb UGM inh	Rv3671c inh	Mtb FBA inh	RecA intein inh
CNCC(O)CN(c1ccccc1)c1ccccc1 (centres undefined)	-11.2	i	-0.6	0.7	4.0	40.5*
O=C(COC(=O)CCN1C(=O)c2cccc([N+](=O)[O-])c2C1=O)NC1CCS(=O)(=O)C1 (centres undefined)	-4.3	-0.2	.	1.0	1.9	-4.2
COc1ccc(OCC(=O)NC(=S)Nc2ccc(S(=O)(=O)Nc3cc(C)on3)cc2)cc1	-8.8	i	-1.7	-1.2	1.8	-2.0
CCc1[nH]nc2c1C(c1cccnc1)C(C#N)=C(N)O2 (centres undefined)	10.8	-0.6	0.9	-5.6	2.9	44.8*
Cc1nc(C(F)(F)F)ccc1C(=O)N1CCC(C)(C(=O)NS(=O)(=O)C2CC2)C1 (centres undefined)	7.1	-0.4	.	.	-0.3	.
CC1Oc2ccccc2C=C1/C=N/Nc1ccc(C(=O)O)cc1 (centres undefined)	33.8*	i	5.2	16.2	2.6	-14.1
CC(=O)Oc1cc2oc(=O)cc(C)c2cc1OC(C)=O	27.2	4.2	-0.6	-1.5	173.4*	-170.9
CCc1nc2ccc(C(=O)NCCC(C)C)cn2c1N(C)Cc1ccc(OC)cc1	16.8	1.2	.	.	0.7	.
COc1cccc(CC(NC(C)=O)C(=O)NC2CCN(C(=O)Nc3ccc(C)cc3)CC2)c1 (centres undefined)	1.1	i	.	.	-1.6	0.3
CC(Nc1ccc2c(c1)OCCO2)C(=O)N1CCc2ccccc21 (centres undefined)	-5.4	i	-0.6	4.9	1.4	-0.7
COCCCNC(=O)/C(=C\c1cccn1C)NC(=O)c1cccs1	34.4*	-3.3	.	1.6	3.1	-1.7
O=S(Cc1cc(Sc2ccccc2)nc(-c2ccccc2)n1)c1ccccc1 (centres undefined)	-6.8	i	0.6	-5.2	1.6	-1.1
O=c1c2ccccc2nc(/C=C/c2cccnc2)n1Cc1ccccc1	14.8	-0.3	.	.	-1.2	49.0*
Cc1cc(C)c(S(=O)(=O)Nc2ccc(C(=O)O)cc2)cc1S(=O)(=O)Nc1ccc(C(=O)O)cc1	4.8	-0.2	11.3*	-6.0	-0.8	-0.7
COc1ccc(NC(=O)CN(C)CC(=O)Nc2ccc(Cl)c(S(=O)(=O)N(C)C)c2)cc1	-8.2	-0.3	4.5	6.1	3.6	0.7
Cc1ccsc1/C=C(\C#N)C(=O)NC1CCS(=O)(=O)C1 (centres undefined)	15.1	.	2.1	0.4	1.4	2.1
CCOC(=O)/C(C#N)=C1/C=CN(C)C=N1	50.3*	-0.3	-3.3	-4.1	-3.4	-1.8
O=C(O)CN(c1ccc2c(c1)OCCO2)S(=O)(=O)c1ccccc1	3.1	-0.7	-0.7	-2.8	17.4	-2.5
COc1ccc(OCC(=O)N2CCN(C(=O)COc3ccc(Br)cc3)CC2)cc1	-6.8	.	1.5	-1.3	2.9	1.7
CC1=CN2C(=NC(=O)CC2(C)C(=O)N(CC(=O)NC2CCCC2)Cc2ccccc2)C=C1 (centres undefined)	-2.3	-0.2	-2.3	-3.2	124.0*	-2.6
O=C1CC(N2CCN(c3ccc(C(=O)c4ccc(F)cc4)cc3)CC2)C(=O)N1 (centres undefined)	47.6*	0.7	-0.3	-4.7	1.9	-0.8
COC1=C/C(=C/c2c(O)c(C#N)c3ccccn23)C=CC1=O	44.2*	i	-3.8	12.1	7.6	-258.8
CCOC(=O)C1CCN(C(=O)c2cccc(S(=O)(=O)N(C)C3CCCCC3)c2)CC1	12.6	-5.3	-3.9	1.6	1.1	0.7
N/C(=N\N=C/c1ccc(-c2ccc(O)c(C(=O)O)c2)o1)N[N+](=O)[O-]	58.3*	-0.4	0.3	-0.8	4.1	-2.3
COc1ccc(COn2nnc3ccc(S(=O)(=O)N4CCOCC4)cc32)cc1F	-0.7	-0.7	-0.6	2.9	5.6	1.9
SMILES	GDH-TPI counter	BH1578 lux ind	Mtb UGM inh	Rv3671c inh	Mtb FBA inh	RecA intein inh
COc1ccc2c(c1OC)C(CC(C)=O)N1CCc3cc4c(cc3C1C2=O)OCO4 (centres undefined)	-6.7	i	.	.	-3.2	.
O=C(NCc1ccc(F)cc1)C1CCCN1S(=O)(=O)c1cccc2nsnc12 (centres undefined)	12.8	i	-0.7	7.5	-0.3	4.4
c1ccc2c(c1)-c1cccc3c1c-2cc1ccccc13	.	.	0.8	-1.1	.	.
O=C(O)c1cc(-c2cc(C(=O)O)c3ccccc3n2)ccc1O	33.5*	0.8	.	.	9.3	.
COC(=O)Nc1ccc(S(=O)(=O)N2CCC(C(=O)NCc3ccc4c(c3)OCO4)CC2)cc1	6.0	i	2.7	-1.0	-2.2	.
COc1ccc(S(=O)(=O)Nc2ccc3c(c2)C(=O)N([C@H](C)CO)C[C@H](C)[C@@H](CN(C)S(=O)(=O)c2cccs2)O3)cc1	2.2	-1.2	-0.9	9.3	-0.8	.
Cc1ccc(S(=O)(=O)Nc2ccccc2C(=O)Nc2nc(-c3ccc(F)cc3)cs2)cc1	11.6	-0.1	.	-58.9	35.4*	6.7
C#CCSc1nnnn1-c1ccc(OCC)cc1	2.2	606.8*	3.0	6.1	-0.5	2.1
C/C(CC(=O)Nc1ccc(Cl)cc1)=N\NC(=O)C(=O)N1CCCCC1	5.3	1.0	-0.6	-2.0	0.5	77.8*
O=C(Nc1ccc2nc(-c3cccs3)c(-c3cccs3)nc2c1)NC1CC1	32.1*	-0.2	-1.6	-20.5	9.6	-3.1
COc1cc(/C=N/NC(=O)/C(=C/c2ccccc2)CCO)ccc1O	39.3*	-0.4	2.4	-7.2	-0.8	-3.3
Cc1ccsc1C(=O)OCC(=O)Nc1c(Cl)cccc1C(F)(F)F	3.0	-0.4	-2.9	0.4	-0.4	-1.1
O=C(NC1CCCCCC1)c1cc(S(=O)(=O)N2CCOCC2)ccc1F	3.7	-0.3	2.2	-4.3	3.5	-1.0
COc1nc(NCCO)nc(Nc2ccc([N+](=O)[O-])cc2)n1	30.9*	-0.5	2.6	3.6	2.1	4.1
O=C(N/N=C/c1ccc2c(c1)OCO2)c1ccc(Br)o1	46.6*	i	3.6	0.3	-1.6	-1.3
CCOC(=O)c1cc2c(=O)n3ccccc3nc2n(CCCOC)c1=NC(C)=O	18.6	-0.4	3.2	-0.1	+	.
C=C(C)C1Cc2cc3ccc(=O)oc3cc2O1 (centres undefined)	15.2	1.4	1.3	5.3	184.5*	1.4
Cc1c(Cl)c(=O)oc2cc(OCC(=O)NCc3cccs3)ccc12	13.9	-0.5	0.2	-12.8	36.8*	.
Cc1ccccc1-n1c(O)c(/C=N/c2nccs2)c(=O)[nH]c1=O	-4.3	i	0.1	-6.3	1.9	-2.9
COc1ccc(/C=C(/NC(=O)c2cccc([N+](=O)[O-])c2)C(=O)O)cc1OC	6.7	-0.5	0.4	4.8	2.6	-5.8
Cc1ccc2nc3c(cc(C(=O)NC4CCCC4)c(=N)n3C3CCCCC3)c(=O)n2c1	14.2	-0.3	3.9	0.1	134.4*	-396.2
Clc1ccc(C2=CC(c3ccco3)n3ncnc3N2)cc1 (centres undefined)	30.4	i	-4.9	-1.6	37.6*	-383.0
